# Experimental data reported in the supplement of paper PMC6555819.
# How the values were obtained:
# Assay in all cases: PBM binding z-score (relative to random genomic background probes); higher = stronger binding; sequences stand for … in GC…GCGATTGACAGCGTAGAATGAAGG
# [1] = test system: PPARg:RXRa DBDmut IVT, anti-RXR (DBD mutation: RXRa K156A/R161A, NR concentration 270 nM, RXRa partner concentration 90 nM)
# Method in brief: (§1)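 The probes on custom Agilent 4×180K protein-binding microarrays were double-stranded, with 34-nt variable regions bearing direct-repeat seeds, single-nucleotide variants, half-site ablations and random human genomic background sequences. Incubation lasted 1 h with ligand-free nuclear receptor dimers in PBS pH 7.4, 2% milk, 0.02% Triton X-100, 1 mM DTT, 0.2 mg/mL BSA and 0.4 mg/ml salmon testes DNA. Antibodies against each partner (one per run) detected bound dimers, and fluorescence scans were regression-normalized. Binding z-scores take the random background probes as reference.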
# [2] = test system: PPARg:RXRa IVT, anti-PPARg (NR concentration 270 nM, RXRa partner concentration 90 nM)
# Method in brief: as §1
# [3] = test system: PPARg DBDmut:RXRa IVT, anti-PPARg (DBD mutation: PPARg1 K132A/R137A, NR concentration 270 nM, RXRa partner concentration 90 nM)
# Method in brief: as §1
# [4] = test system: PPARg DBDmut IVT, anti-PPARg (DBD mutation: PPARg1 K132A/R137A, NR concentration 270 nM)
# Method in brief: as §1
# [5] = test system: PPARg homodimer (NR concentration 180 nM)
# Method in brief: as §1
# [6] = test system: PXR:RXRa (NR concentration 270 nM, RXRa partner concentration 90 nM)
# Method in brief: as §1
# [7] = test system: PXR homodimer (NR concentration 270 nM)
# Method in brief: as §1
# [8] = test system: RARa:RXR (NR concentration 270 nM, RXRa partner concentration 90 nM)
# Method in brief: as §1
# [9] = test system: RARa homodimer (NR concentration 270 nM)
# Method in brief: as §1
# [10] = test system: RARb:RXRa (NR concentration 270 nM, RXRa partner concentration 90 nM)
# Method in brief: as §1
Sequence,PBM binding z-score [1],PBM binding z-score [2],PBM binding z-score [3],PBM binding z-score [4],PBM binding z-score [5],PBM binding z-score [6],PBM binding z-score [7],PBM binding z-score [8],PBM binding z-score [9],PBM binding z-score [10]
CCGACTGGGGCAAGGTTACTATAACGCACAGCCA,2.98,3.39,0.184,-0.443,0.157,0.274,-0.27,0.867,-0.248,1.38
TCTTGTAGATCAATAGAGGTTAGGAAAGTGCGCT,2,0.75,0.694,0.358,0.823,2.06,0.156,1.41,0.518,0.535
ATCTCTAGGCAAGACTCAGTTCAGTGAAGAACGC,0.117,-0.103,0.0484,-0.188,0.522,0.202,0.453,-0.255,-0.0609,-0.159
CTTACAGGGTCAGCTAGGCCAGAGTAGGGACGGC,2,2.59,-0.146,-0.1,0.148,1.88,-0.368,2.75,0.0802,4.04
CCAGTCAGGTGAGAAGGTAACTCAGCCTCGATTA,1.41,1.02,-1.66,-1.63,0.612,-0.228,-0.000389,0.355,0.15,0.754
CGTCCTAGGTCAAGGTCAGTGAAAGAGACTCGAA,3.53,4.08,0.311,0.279,3.52,3.4,0.941,4.02,1.1,5.01
GCTCGGAGGACAAGGTCAGACCTTTGTCCGTAGA,-0.401,1.17,-0.273,-0.216,0.937,2.18,-0.193,2.61,-0.422,3.67
CGTCCATGGTCAAAGGTCAGTGAAGAGATGACGG,0.409,3.55,0.423,0.425,6.15,4.15,0.407,5.38,0.504,4.41
ATCGAACGGTCGAAGGTGAGTATACCCACCCGAA,-0.97,0.443,0.226,-0.543,-0.177,-0.254,-0.523,0.0689,-0.549,1.05
GCGACTGGGGCATCAGAAGGTTACCATAACTTAA,3.59,3.39,0.195,-0.175,0.756,0.582,-0.271,0.988,-0.432,1.2
CAAACTAGGTCAAGGTTAAAGTCGGTTTGTGCCA,8.28,8.73,1.13,0.568,2.77,3.05,0.428,3.41,0.337,4.2
CATATAGGGTCAGCTAGGCCAGAGTAGGGACGGC,2.06,2.63,1.01,0.805,1.9,2.17,-0.332,3.31,0.466,3.96
ATCTCTAGGTAACCAAGATCAGTGAATGCCGAAC,2.88,2.67,0.887,1.13,0.619,0.0058,0.344,0.377,0.145,0.119
TATACAGGGTCAAATGCCAGAGTACGAATGTCGA,2.62,4.6,3.56,3.07,3.17,4.3,1.12,5.47,1.22,4.55
CCTAGTTGCTCAGGAGGTCACACACCGGATATGA,0.887,2.47,0.559,1.01,3.26,4.39,1.59,4.49,2.6,3.64
ATCTCTAGGTAAAGATAGTTCAGCGAATGCAAAT,2.37,1.47,0.72,1.31,0.488,0.995,0.643,0.739,1.34,0.964
GCTGCTAGGTAAACTGATGGTCAGCTAAAGCTCG,0.994,0.0303,-1.25,-0.794,-1.08,-0.636,-0.67,-0.68,-1.2,-0.155
ATATGTAGGTTAAGGGTCATTCGGGTTGGTTCGC,7.7,8.1,6.59,4.92,8.66,6.02,3.75,6.67,3.12,3.43
CAAACTCGGTCACCGGAAGGTCAAAGTCCGCATG,4.82,5.21,0.644,0.562,4.4,4.75,1.84,5.66,1.31,4.61
CCTACTGGGCCAAAGGTCATCGATTCCAATGCTC,4.64,6.76,0.425,-0.332,3.7,5.15,0.811,6.16,1.37,4.7
GCTGCTAGGTCACGTTGGTCAGCTAACGGGTACG,5.22,4.99,0.1,-0.257,1.72,1.74,-0.356,2.81,-0.306,4.18
ACTATTAGTTGACTAAGGGCAACCGATACGACGC,0.0727,0.783,0.688,0.819,0.638,0.652,0.92,0.766,0.98,1.53
CGAACTAGGTCAAAACAGGACAGTGAAGGATGAT,7.83,8.1,3.19,2.56,2.39,2.05,-0.00978,2.02,0.444,3.33
ATCTCTAGGAAAGACTCAGTTCAGTGAAGAACGC,-0.0594,-0.318,0.245,0.852,0.978,0.737,1.37,0.199,0.964,0.144
GCTGCTAGGTCAGGTTGGTGAGCTAACGGGTACG,2.52,1.93,-0.822,-0.37,0.201,0.142,-0.5,0.873,-0.817,3.24

Sequence,PBM binding z-score [1],PBM binding z-score [2],PBM binding z-score [3],PBM binding z-score [4],PBM binding z-score [5],PBM binding z-score [6],PBM binding z-score [7],PBM binding z-score [8],PBM binding z-score [9],PBM binding z-score [10]
TCTTGTAGATCAATAGAGGTTACGAAAGTGCGCT,1.83,1.63,0.944,0.638,0.416,3.21,0.389,2.22,0.489,1.24
TCTTATAGGTAAATGCTAGGTGAAAGTCCGATCT,3.93,2.62,1.31,1.13,1.1,0.946,0.588,1.4,1.65,0.769
GCATATAGGTAATACAAAGTGAAAGTCCGATTGT,4.28,2.73,0.942,1.36,-0.267,-0.28,-0.0675,-0.178,0.391,-0.152
CGTCCAAGGTCAAATGTCAGTGAAGAGATGACGG,3.67,4.11,0.495,-0.392,2.49,4.82,1,5.67,0.72,5.38
ATCTCTAGGTAAAGTTCTGTGAAAGATCGATAGA,2.44,1.61,1.11,1.68,1.26,0.0126,0.619,0.484,0.939,0.419
GATACAGGTTCAGCTAGAGGCCAGAGTATGGAAA,-0.632,-0.397,-0.984,-1,0.61,1.19,-0.0373,1.64,0.321,1.35
TCTTGTAGATCAATAGAGGTTATGAAAGTGCGCT,1.9,1.34,0.208,0.487,0.327,2.9,0.0755,2.04,0.403,1.02
CATACAGGGTCAGCTAGGCCAGAGTGGGGACGGC,1.06,2.57,-0.069,1.07,1.44,2.19,0.0916,2.78,0.651,4.03
TCTAGTTGGTCAAAGGTCACACAATCGAAATGCG,3.58,6.28,1.49,2.13,4.36,5.97,2.1,7.76,3.91,5.16
TCTTGTAGATCAATAGAGGTTAAGAGAGTGCGCT,1.67,1.07,0.505,0.44,0.687,3.92,0.241,1.73,0.69,0.738
ATCTCTAGGTAAAGTTCCGTGAAAGATCGATAGA,2.64,1.76,0.867,0.679,0.653,0.0557,0.396,0.388,1.19,0.403
GCTAGATGGTCAGTAAAAGGTCACACACCGGTCG,0.38,2.57,0.624,-0.0918,3.76,4.83,0.89,5.65,2.5,4.43
ACTAGTTGGTCAGCTGAGGTCCCACACAATTCGG,0.847,1.02,-0.38,1.01,0.419,0.0973,-0.424,0.479,-0.0479,0.921
AGAATGAGGTTAAGATCAGCGAAACAGAATACAT,1.69,2.37,1.19,0.858,-0.266,0.978,0.422,1.82,0.555,1.83
CCTACTGGGCCATGCAGAGGTCATTGATCATATG,3.41,4.39,0.533,0.384,2.69,5,1.62,4.75,0.229,3.05
TGAATGAGGTTATAAGATCAGAGAACGTTGCAAA,0.837,1.71,0.635,0.498,0.196,0.687,-0.71,1.18,-0.143,0.975
CCTTACGGGTCACGAGATTATAGCACGACGAGCG,4.81,4.72,1.92,0.779,2.33,3.46,0.13,4.62,1.2,4.26
CAAACTAGGTCAAAGTTCAAAGTCGAGCCAACCA,8.26,8.92,2.7,3.37,3.22,6.38,5.12,7.88,1.43,5.27
TCAGACAGGTGAACGTAACTCAGGTACGCAGTCG,2.71,1.55,0.22,-0.331,0.406,0.573,0.448,0.752,0.0461,1.19
TCGAGTAGGTTAGGGGCAATCAGAATGGCGTCGA,2.08,1.37,-0.745,-0.163,1.06,0.437,0.0887,0.347,-0.176,1.19
TTACCAAGGTGAGCGGAGGTCGTTGATCCAACTC,1.19,2.32,-0.403,-0.114,-0.196,4.22,0.00572,1.51,-1.17,1.92
CTCGAAAGGTCGTGCTCAGCTGAGTATACCAAAC,0.87,1.49,0.246,0.618,1.59,2.99,-0.206,3.49,0.13,3.72
CGTCAAAGTCCAACTAAGGTAACGTAAAGCACGC,0.179,0.394,0.436,-0.503,0.498,0.234,0.179,1.23,0.41,1.9
TTACCAAGCTGAGCTGAGGTCGTTGATCCAACTC,-0.796,-0.588,-0.701,-1.02,-1.16,1.06,0.0399,0.708,-1.15,0.0389
